The whole screen tested about 340,000 compounds, of which about 2,500 (0.74%) were called active. The full list was thinned out, with actives kept by preference. Values without a mark were called inactive.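 Rule for the calls: active = inhibition above about 55% (limit read from the data); inactive = the rest.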

What is called inhibition is the relative decrease from the control value, in per cent.

This assay in a line: blockers of Gli reporter signaling – luciferase luminescence, Sufu-KO-LIGHT cells, uHTS, primary screen (AID 588413).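 Note: 0% = DMSO-treated cells and 100% = wells with medium but no cells.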 To be noted: Sufu-KO-LIGHT fibroblasts, at 5 µM, active compounds read high.
Consider `C=CCO/N=C/C1=C(O)C(C(=O)OC)C(C)(C)CC1=O` (configuration not stated), for which the inhibition is -5.83%.

With `CCOC(=O)c1ccc(S(=O)(=O)N(CCO)Cc2cc3cc(OC)c(OC)cc3[nH]c2=O)cc1`, the inhibition is 1.66%.

On to `CN1CCN(C(=O)N2c3ccccc3CCc3ccccc32)CC1`, for which the inhibition was 0.29%.

For `Cc1cc(S(=O)(=O)N2CCOCC2)ccc1OCC(=O)Nc1cccc(C(F)(F)F)c1`, the inhibition is -8.26%.

As for `CCN1/C(=C\c2ccc3ccccc3[n+]2CC)Sc2cc(C)ccc21`, the inhibition is 90% (active).

Consider `CCCCCCCCCCOC(=O)Cn1c(COc2ccc(C)cc2)[n+](C)c2ccccc21`, for which the inhibition is 83.1% (active).

In the case of `CCc1c(C)nc2cc(C)[nH]n2c1=O`, the inhibition was 75% (active).

Consider `COc1ccc(F)cc1C(=O)C1CCCN(C(=O)CCc2ccccn2)C1` (configuration not stated), for which the inhibition was 12.7%.

Regarding `CCOC(=O)C1(CCOC)CCN(Cc2cc3ccccc3s2)CC1`, the inhibition is -4.84%.

Regarding `FC(F)(F)c1cccc(N/N=C/c2ccccc2)c1`, the inhibition is 2.85%.

As for `Cn1c(N)c(C(=O)COC(=O)/C=C/c2ccc(OC(F)F)cc2)c(=O)n(C)c1=O`, the inhibition is 5.01%.

In the case of `CCC(C)(C)NC(=O)C(c1ccc(O)cc1)N(Cc1ccco1)C(=O)CCC(=O)Nc1ccccn1` (configuration not stated), the inhibition is -4.35%.

For `CCN(CC)C(CNC(=O)CSc1nnnn1-c1cccc(F)c1)c1ccco1` (configuration not stated), the inhibition is 10%.

For the compound `Cc1cc(C(=O)NC2CC(C)(C)Cc3c2cnn3-c2ccccc2)n[nH]1` (configuration not stated), the inhibition is 7.64%.

For the compound `CN(CC(=O)O)C(=O)c1ccccc1`, the inhibition is -17.4%.

For `Cc1sc2nc(SCCO)n(-c3ccccc3)c(=O)c2c1C`, the inhibition is 3.29%.

As for `COc1ccc(CCNc2ncnc3c2nnn3Cc2ccccc2)cc1`, the inhibition is 4.12%.

As for `O=C(NCCOCc1ccc(Cl)cc1)c1ncn[nH]1`, the inhibition was 84.5% (active).

As for `COc1ccc(N2CCN(C(=O)C3CCN(S(=O)(=O)c4ccc(C)cc4)CC3)CC2)cc1`, the inhibition was 18.7%.

Turning to `CCOC(=O)[C@H]1[C@H]2COc3ccc(Cl)cc3[C@@H]2N2C(=O)c3cc(C)ccc3NC(=O)[C@@]12C`, the inhibition was 1.26%.

In the case of `CC(=O)c1ccc(NC(=O)C(C)OC(=O)c2ccc(NS(=O)(=O)c3ccc4[nH]c(=O)[nH]c4c3)cc2)cc1` (configuration not stated), the inhibition is 7.04%.

In the case of `O=C(NN=Cc1ccc([N+](=O)[O-])cc1)C1CC1`, the inhibition is -2.46%.

As to `COc1ccccc1C(CNC(=O)c1cccc(NS(=O)(=O)c2ccc(Br)cc2)c1)N(C)C` (configuration not stated), the inhibition is 4.43%.

As for `Cc1ccc(S(=O)(=O)N2CC(C)N(S(C)(=O)=O)C2)cc1` (configuration not stated), the inhibition is -2.13%.

With `CN1C(=O)CC(c2ccccc2)C1=O` (configuration not stated), the inhibition was 1.09%.

On to `CN(C)CCCN(C(=O)c1ccc(S(=O)(=O)N2CCCCCC2)cc1)c1nc2ccc(Br)cc2s1`, for which the inhibition is 42.7%.

Take `COc1ccc(Nc2ncnc3ccc(Br)cc23)c(OC)c1`: the inhibition was 26.3%.

On to `C=CCSc1nc2c(c(=O)[nH]1)C(C(C)C)C(C#N)=C(N)O2` (configuration not stated), for which the inhibition is -7.54%.

Take `CCN(CC(=O)Nc1ccccc1C(F)(F)F)C(=O)C1CCN(C(=O)Nc2ccccc2)CC1`: the inhibition was 7.33%.

Take `CCCC1=Nc2cc(C(=O)NCc3ccco3)ccc2Sc2ccccc21`: the inhibition was 65.9% (active).

Consider `CSc1ncccc1C(=O)Nc1ccc2c(c1)OCO2`, for which the inhibition was -2.99%.

As to `CC(C)OCC(O)CN1CCN(C(c2ccccc2)c2ccccc2)CC1` (configuration not stated), the inhibition was 76.8% (active).

On to `CSc1ncccc1C(=O)NCc1ccccc1Cl`, for which the inhibition is -8.35%.

For the compound `O=C(CNS(=O)(=O)c1ccc(Br)s1)N1CCN(C(=O)c2ccco2)CC1`, the inhibition was -4.48%.

For the compound `CCc1ccc(C(=O)C(C)OC(=O)CN2C(=O)NC3(CCCC3)C2=O)cc1` (configuration not stated), the inhibition is -24.9%.

For the compound `O=C(Nc1ccnn1C1CCN(Cc2cccc(OCCO)c2)CC1)C1CCCC1`, the inhibition was 10.8%.

On to `Oc1c(CN2CCN(c3ccc(F)cc3)CC2)cc(Cl)c2cccnc12`, for which the inhibition is 92.7% (active).

With `COc1ccc(OC)c(CN2C(=O)CCC2(C)C(=O)NC2CCCCCC2)c1` (configuration not stated), the inhibition was 23.4%.

On to `COCCn1c(CN2CCC(Cc3ccccc3)CC2)nc2c1c(=O)n(C)c(=O)n2C`, for which the inhibition is 66.7% (active).

With `CCCc1nnc(SCC(=O)Nc2ccc(C(=O)OCC)cc2)o1`, the inhibition was -7.14%.

Take `CC(=O)N1c2ccc(S(=O)(=O)N3CCCC(C(=O)Nc4cccc(Cl)c4)C3)cc2CC1C` (configuration not stated): the inhibition is -0.91%.

For the compound `CN1C(CC(=O)Nc2ccc(Br)cc2)c2ccccc2CC1(C)C` (configuration not stated), the inhibition is 75.8% (active).

Regarding `Nc1ccc(N=Nc2ccccc2Cl)c(N)n1`, the inhibition was -22.2%.

For `Cc1ccc(-n2ncc3c2CCCC3NC(=O)c2cnccn2)cc1C` (configuration not stated), the inhibition is 20.6%.

On to `Cc1ccc(-c2ccc(=O)n(CC(=O)NCCCN3CCCCC3)n2)cc1`, for which the inhibition is 5.01%.

In the case of `COC(C[C@@H](O)C[C@H](O)[C@H](C)OCc1ccccc1)OC`, the inhibition is 7.28%.

Regarding `Cn1c(=O)c2c(nc(NCCNC(=O)c3ccco3)n2Cc2ccccc2F)n(C)c1=O`, the inhibition is -26.1%.

As to `COc1ccc(OC(C)C(=O)Nc2cccnc2)cc1` (configuration not stated), the inhibition was -1.18%.

With `c1c2c(cc3sc(N4CCCCC4)nc13)OCCO2`, the inhibition is 66.6% (active).

Turning to `CC(C)(C)c1ccc(OC2=CS(=O)(=O)c3ccccc32)cc1`, the inhibition was -36.6%.

With `COc1ccc(CS(=O)/C(Cl)=C(/Cl)C(=O)Nc2ccc(OC)nc2)cc1` (configuration not stated), the inhibition was 68.1% (active).

`COc1cccc2c1C(=O)c1c(O)c3c(c(O)c1C2=O)CC(O)(C(C)=NNC(=O)c1ccc(Cl)c(Cl)c1)CC3OC1CC(N)C(O)C(C)O1` (configuration not stated): the inhibition is 71.2% (active).

Regarding `Cc1noc(NS(=O)(=O)c2ccc(N3CC(O)=C(c4ccccc4)C3=N)cc2)c1C`, the inhibition was -2.28%.

Take `CCCn1cc(S(=O)(=O)c2ccc(C)cc2)c(=O)c2cc(OCC)ccc21`: the inhibition is 32.4%.

Turning to `COc1cc(Cl)c(C)cc1NC(=O)CN1CCCCCC1`, the inhibition was 40.6%.

Turning to `CN1CCN(CCC(=O)N/N=C/C=C2\N(C)c3ccccc3C2(C)C)CC1`, the inhibition is 29.6%.

As for `Fc1ccc2[nH]c3c(N4CCN(Cc5ccc6c(c5)OCO6)CC4)ncnc3c2c1`, the inhibition is -4.16%.

The values are drawn from PubChem BioAssay AID588413 (Sanford-Burnham Center for Chemical Genomics, 2011).
